Reference: PubChem BioAssay AID623868 (Vanderbilt High Throughput Screening Facility, 2012)
About 760 (36%) of roughly 2,100 compounds were called active. Not all results are given here. Unmarked numbers belong to inactive results.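 How the source made its calls: active means thallium-flux fluorescence traces judged by eye to show enhanced or reduced glutamate response, manual score 1 or -1, so both directions (some results past the limit were not filed as active); inactive means the rest, including fluorescent or raised-baseline compounds.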

Assay: thallium influx changes without GIRK channels – cell-based, HEK-293 rmGlu8, no GIRK, thallium flux, counter-screen for GIRK activator project, confirmation (AID 623868);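 further: extra codes mark interference with 3 for fluorescent and 4 for baseline rise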
Conditions: thallium flux fluorescence, at 10 µM, actives lie on both sides, codes: 1 enhancer, -1 blocker, 0 none, thallium stimulus containing EC20 glutamate
`CCOC(=O)c1cnc(SCC(=O)Nc2nc(C)c(C)s2)nc1N` showed a manual score of 0. `Cc1ccc(-n2c(CSc3nc(C)cc(C)n3)nnc2SCC(=O)NCc2ccco2)cc1` showed a manual score of 0. With `CCN(CC)C(=O)CSc1ncnc2sc(-c3ccccc3)cc12` the manual score was 0.5. With `O=C(Nc1nncs1)c1ccccc1NS(=O)(=O)c1cccs1` the manual score was 0. With `O=C(Nc1nnc(-c2cccs2)o1)c1cccc(C(F)(F)F)c1` the manual score was 1 (active). Compound `Cc1ccccc1OCC(=O)Nc1ccccc1N1CCOCC1` has a manual score of -0.5. `CCOc1[nH]n(-c2ccc(Cl)cc2)c(=O)c1C=Nc1ccc(Cl)cc1` gave a manual score of 0. `CCCSc1nc(C)nc2c1c(=O)n(C)c(=O)n2C` gave a manual score of 0. In the case of `CCCN(CCC)C(=O)CSc1nc2ccccc2c(=O)n1C1CCCC1`, the manual score is reported as -1 (active). For `CCC(=O)N1CCN(c2ccccc2NC(=O)COc2cccc(C)c2)CC1`, the manual score was -1 (active). `O=C(CN1CCN(Cc2ccccc2)CC1)Nc1cccc(C(F)(F)F)c1` showed a manual score of 0. `CCC(=O)Nc1nc2ccc3nc(C)sc3c2s1` showed a manual score of 0. With `COc1ccc(S(=O)(=O)NCCCCCC(=O)NCCCN2CCOCC2)cc1` the manual score was 0. With `COc1cc(OC)cc(C(=O)Nc2nc(-c3ccccc3)c(-c3ccccc3)o2)c1` the manual score was 1 (active). Compound `CC(C)N=c1scc(-c2cccs2)n1/N=C/c1ccc(O)c(O)c1O` has a manual score of 0. For `COC(=O)C1=NN(C(=O)c2ccc(C)cc2)C(O)(c2ccc(Cl)cc2)C1` (configuration not stated), the manual score was 1 (active). In the case of `CCC(=O)c1ccc(N2CCN(C(=O)c3cc([N+](=O)[O-])ccc3N3CCN(C)CC3)CC2)c(F)c1`, the manual score is reported as 0. In the case of `CC1=C(C(=O)Nc2cccnc2)C(c2ccc3c(c2)OCO3)C2=C(CCCC2=O)N1` (configuration not stated), the manual score is reported as 0. `CCN(CC)C(=O)CSc1nnc(NC(=O)CCc2ccccc2)s1` gave a manual score of 0. With `O=c1c2ccccc2[nH]c(=S)n1CCCN1CCN(C2CCCCC2)CC1` the manual score was 1 (active). For `COc1ccc(Nc2nc(N)nc(CSc3nnc(C)s3)n2)cc1`, the manual score was 0. For `COc1ccc2nc(/N=C/c3c(C)[nH]n(-c4ccc(C)cc4C)c3=O)sc2c1`, the manual score was 1 (active). With `Cc1cc(C)c2nc(NC(=O)c3cc(C)on3)sc2c1` the manual score was 1 (active). In the case of `CCc1cc2cccc(C)c2nc1SCC(=O)c1ccc(NC(C)=O)cc1`, the manual score is reported as 1 (active). Work on `CC(C)c1ccc(-n2cccc2/C=C2/C(=N)N3C=CSC3=NC2=O)cc1` yielded a manual score of 0. For `Cc1cccc(C)c1NC1=NC(=S)N(c2ccc(N(C)C)cc2)C1(C)C`, the manual score was 1 (active). For `CCOC(=O)c1cc2n(c1N)-c1ccccc1C2=O`, the manual score was 3. For `CCOC(=O)c1ccc(N2C(=O)C(O)=C(C(C)=O)C2c2ccccc2)cc1` (configuration not stated), the manual score was -0.5. Compound `CCOC(=O)c1ccc(NC(=S)NC2CCCC2)cc1` has a manual score of 0. `Cc1ccc(NC(=O)C(c2ccccc2)C2CCCC2)cc1` (configuration not stated) showed a manual score of 0. For `CCCC(=O)Nc1ccccc1N1CCN(C(=O)c2ccccc2)CC1`, the manual score was -1 (active). `Cc1ccc(C)c(C(=O)c2c(C)nc3sccn23)c1` gave a manual score of 0. Work on `O=C(COc1ccccc1)NC(=S)Nc1ccc2c(c1)Cc1ccccc1-2` yielded a manual score of 0. With `O=C(CSc1nnc(-c2c[nH]c3ccccc23)n1-c1ccc(F)cc1)NCc1ccco1` the manual score was -1 (active). Work on `CC(C)(C)C1CCC2(CC1)Nc1cccc3cccc(c13)N2` yielded a manual score of 0. In the case of `CC(/C=N/n1c(-c2ccco2)n[nH]c1=S)=C\c1ccccc1`, the manual score is reported as 1 (active). Compound `O=C1c2cccc3c(O)ccc(c23)C(=O)N1Cc1ccccc1` has a manual score of 3. In the case of `Cc1ccc(C(=O)CC(=O)COc2ccc(Cl)cc2C)cc1`, the manual score is reported as 1 (active). Compound `COc1ccccc1OCC(O)Cn1c(=N)n(Cc2ccccc2)c2ccccc21` (configuration not stated) has a manual score of 0. Work on `COC(=O)c1sccc1NC(=O)CSc1ccccc1NS(=O)(=O)c1ccc(Cl)cc1` yielded a manual score of 0.5. `CCOC(=O)C(C(=O)OCC)c1cc(Br)c2noc3c2c1C(=O)c1ccccc1-3` showed a manual score of 3. In the case of `COc1ccc(CNC(=O)CSCc2ccccc2Cl)cc1`, the manual score is reported as -0.5. In the case of `Cc1ccc(C2CC2C(=O)NNC(=S)Nc2ccc(Cl)cc2)cc1` (configuration not stated), the manual score is reported as 0.5. For `CCOc1ccc(-c2nnc(NC(=O)CCCOc3cccc(C)c3)o2)cc1`, the manual score was 0. With `CCOC(=O)N1CCN(C(=O)CSc2nc3c(c(=O)n2-c2ccccc2OC)SCC3)CC1` the manual score was -1 (active). `CC1CCN(c2c([N+](=O)[O-])c(=O)oc3ccccc23)CC1` showed a manual score of 0. In the case of `COc1ccc(Cn2nnnc2C(c2ccccc2Cl)N2CCN(C3CCCC3)CC2)cc1` (configuration not stated), the manual score is reported as 0. Work on `CC(C)c1cc(C(F)(F)F)n2nc(C(=O)Nc3ccc4c(c3)OCO4)cc2n1` yielded a manual score of 0. With `Cc1nc(NCCc2ccc(S(N)(=O)=O)cc2)c2c(C)c(C)sc2n1` the manual score was 1 (active). With `CCn1c(SCC(=O)NC(=O)NCc2ccco2)nc2sc(C)c(C)c2c1=O` the manual score was 1 (active). For `COc1cccc(N(CC(=O)Nc2cccc(C(C)=O)c2)S(C)(=O)=O)c1`, the manual score was 0. For `CCCCCC(=O)NC(=S)NNC(=O)c1ccc([N+](=O)[O-])cc1`, the manual score was 1 (active). In the case of `COC(=O)c1ccc(C(=O)NC(=S)Nc2nc3c(s2)CCCC3)cc1`, the manual score is reported as 1 (active). For `CN1C2C=C3C(C#N)=C(N)C(C#N)(C#N)[C@@H](c4ccsc4)[C@@H]3C1CC2` (some centres not stated), the manual score was 0. For `CCCOc1ccc(C(=O)NNC(=S)NC(=O)CC)cc1`, the manual score was 1 (active). For `CCOC(=O)c1c(NS(=O)(=O)c2cccc(OC)c2)sc2c1CCC2`, the manual score was 1 (active). For `COc1ccc(C(=O)CC(=O)C(=O)NCCc2cccc(C)c2)cc1`, the manual score was 0.5. In the case of `COCCN=c1scc(-c2cccs2)n1/N=C/c1ccc(O)c(O)c1O`, the manual score is reported as 0. With `CN(C)C(=O)CSc1cccc2cccnc12` the manual score was 0. Work on `CC1CCN(c2ncccc2C(=O)O)CC1` yielded a manual score of 0. In the case of `Fc1cccc2sc(Nc3nnc(-c4ccccc4)o3)nc12`, the manual score is reported as 1 (active). Work on `O=C(C1CCC(Cn2c(=S)[nH]c3ccccc3c2=O)CC1)N1CCN(c2ccccc2)CC1` (configuration not stated) yielded a manual score of 0. Work on `Cc1nc2c(-c3ccccc3)c(C)[nH]n2c(=O)c1Cl` yielded a manual score of 0. In the case of `Cc1c(C(=O)O)c(=S)sn1CCOc1ccccc1`, the manual score is reported as -1 (active). `O=S(=O)(Nc1ccc(S(=O)(=O)Nc2cccc3ccccc23)cc1)c1ccccc1` gave a manual score of 0. In the case of `CS(=O)(=O)Nc1ccc(C2=NN(C(=O)C3CCCCC3)C(c3cccs3)C2)cc1` (configuration not stated), the manual score is reported as -1 (active). For `COc1cc(C(=O)NC2CC3CCCC(C2)N3CC(=O)Nc2ccccc2)cc(OC)c1OC` (configuration not stated), the manual score was -1 (active). For `CCOC(=O)C(C)Oc1ccc2c(CC)cc(=O)oc2c1C` (configuration not stated), the manual score was -0.5. For `CCCCOc1ccccc1C1C(C(=O)OC)=C(C)N(C)C(C)=C1C(=O)OC`, the manual score was 0. `Clc1ccc(OCCn2ccnc2)c(Cl)c1` showed a manual score of 0. With `CCCN(CCC)CCCNC(=O)c1cc2c(=O)n(C)c3ccccc3c2n1C` the manual score was 0. `COc1ccc(Cl)cc1C(=O)CSc1nnnn1C1CCCC1` gave a manual score of 0. With `CC(/C=N/n1c(COc2ccccc2)n[nH]c1=S)=C\c1ccccc1` the manual score was 0. `CCc1ccc(-c2nc(CN3CCC(C(=O)NCc4ccco4)CC3)c(C)o2)cc1` gave a manual score of 0. With `O=C(NC(=S)Nc1ccc(Cl)cn1)c1cccs1` the manual score was 1 (active). In the case of `COc1ccc(-c2c(S(=O)(=O)c3ccccc3)cnn2-c2ccccc2)cc1`, the manual score is reported as 0. In the case of `Cc1cccc(NC(=S)NNC(=O)c2csc(C(C)C)c2)c1`, the manual score is reported as 1 (active). For `Cc1cccc(N2CCN(C(=O)c3ccc(Cl)c(S(=O)(=O)N4CCc5ccccc5C4)c3)CC2)c1C`, the manual score was 0. Work on `O=C(Nc1ccc(OCC(=O)N2CCC(Cc3ccccc3)CC2)cc1)c1ccco1` yielded a manual score of 0. With `COc1cccc(NC(=O)CC2COc3ccccc3O2)c1` (configuration not stated) the manual score was 0. Work on `CNC(=S)N1CCN(c2ccc(OC)cc2)CC1` yielded a manual score of 0. `O=C(C[n+]1cc(-c2ccccc2)n2c1CCC2)OCc1ccccc1` gave a manual score of 0. With `CCCCNC(=S)N/N=C1\C(=O)c2cccc3cccc1c23` the manual score was 1 (active). `N#C/C(=C/C=C/c1ccccc1)C(=O)Nc1ccccc1` showed a manual score of 0. For `O=C(c1ccc(Br)o1)N1CCN(c2ccc3nnc(-c4ccc(F)cc4)n3n2)CC1`, the manual score was -1 (active). For `COC(=O)c1cc(CSc2nc3ccc(C)cc3[nH]2)oc1C`, the manual score was -1 (active). Compound `CC(c1ccccc1)n1c(SCC(=O)N2CC(=O)Nc3ccccc32)nc2ccccc2c1=O` (configuration not stated) has a manual score of 0. In the case of `CCc1ccc2c(c1)c(N=NC1=NC(=O)CS1)c(O)n2CC`, the manual score is reported as 1 (active). Compound `O=C(CSCCO)Nc1ccccc1` has a manual score of 0. With `COc1ccc(C2=Nn3c(nnc3C3CCCCC3)SC2)cc1OC` the manual score was -1 (active). Work on `Cn1c(NCc2cccc(Br)c2)nc2ccccc21` yielded a manual score of 0. With `Cc1cccc(OCC(=O)NC(=S)N2CCCc3ccccc32)c1` the manual score was 1 (active). Compound `COc1ccc(Nc2nc(C)cc(C)c2C#N)cc1OC` has a manual score of 0. With `C/C(=N\NC(=S)NCCc1ccccc1)c1cccs1` the manual score was 3. `O=c1c2ccccc2c(C=NCc2ccccn2)c(O)n1-c1ccccc1` showed a manual score of 0. `CCOC(=O)CSc1nc2c(sc3ccccc32)c(=O)n1CCCN1CCOCC1` gave a manual score of 0. For `Clc1ccc(/C=N/Nc2nc(Cl)nc3ccccc23)cc1`, the manual score was 0. `CC/C(=N\NC(=S)Nc1cc(C)ccc1C)c1ccc(OC(F)F)cc1` showed a manual score of 0. `O=C(c1cccc(F)c1)N1CCN(C(=O)c2cc(-c3ccc(Cl)cc3Cl)on2)CC1` gave a manual score of 0. `CC(C)(C)c1ccc(C(=O)NC(=S)Nn2cnnc2)cc1` showed a manual score of 0. In the case of `COC(=O)C(C)N(C(=O)c1cccc(Cl)c1)c1c(C)cccc1C` (configuration not stated), the manual score is reported as -1 (active). For `O=C(NC(=S)N1CCN(c2ccc(F)cc2)CC1)C12CC3CC(CC(C3)C1)C2`, the manual score was 1 (active). In the case of `S=c1[nH]ccn1-c1cccc(Cl)c1`, the manual score is reported as 0. With `O=C(NC(NC(=S)Nc1ccc(Cl)cc1Cl)C(Cl)(Cl)Cl)c1cccc([N+](=O)[O-])c1` (configuration not stated) the manual score was 1 (active). Work on `Cc1cc(NC(=O)CSc2nc3ccsc3c(=O)n2NC(=O)c2ccccc2)no1` yielded a manual score of 0. In the case of `CC(=O)Nc1nnc(C)s1`, the manual score is reported as 0. In the case of `CCCCn1c(O)c(N=Nc2ccccn2)c2ccccc21`, the manual score is reported as 1 (active).
